The values that follow come from the antibiotic and cytotoxicity screens of Wong et al. (2023).

The campaign covered roughly 39,000 compounds. About 3,300 (8.5%) were called active. Many of the other results were omitted from the sample, so actives are more common in it than they were.

This experiment has as its system HepG2. The experiment is described as follows: cytotoxicity call (relative viability < 0.9). The note with it: 10 µM.
Take `C[C@H]1CN([C@@H](C)CO)C(=O)c2cc(C#CCN(C)C)cnc2O[C@H]1CN(C)C(=O)Nc1cccc(F)c1`: the cytotoxicity call was “inactive”.
Next, `COc1cccc(CN(C)C[C@H]2OCc3ccccc3-c3c(n(C)c4ccccc34)C(=O)N([C@@H](C)CO)C[C@@H]2C)c1`: “inactive”; `COc1ccc(S(=O)(=O)N(C)C[C@@H]2Oc3ccc(NC(=O)CCCN(C)C)cc3CC(=O)N([C@H](C)CO)C[C@@H]2C)cc1`: “inactive”; `CN(C)C(=O)c1ccc(-c2ccc3n(c2=O)C[C@@H]2[C@@H](CO)[C@H](C(=O)NCCc4ccccc4)N[C@H]32)cc1`: “inactive”.
With `C[C@@H]1CN([C@H](C)CO)C(=O)c2cccc(NC(=O)c3ccc(-c4nccs4)cc3)c2O[C@H]1CN(C)Cc1ccc(Cl)c(Cl)c1`, the cytotoxicity call is “inactive”.
For the compound `C[C@H](CO)N1C[C@H](C)[C@@H](CN(C)Cc2ccc(Oc3ccccc3)cc2)Oc2c(NC(=O)c3nc4ccccc4s3)cccc2C1=O`, the cytotoxicity call is “active”.
With `O=C(Cc1n[nH]c(=O)[nH]1)NCc1n[nH]c2c1CCCCC2`, the cytotoxicity call is “inactive”.
On to `C[C@@H]1CN([C@@H](C)CO)C(=O)c2cccc(NC(=O)Nc3ccc(F)cc3)c2O[C@H]1CN(C)CC1CCCCC1`, for which the cytotoxicity call is “inactive”.
Next, `Cc1ccc(S(=O)(=O)N(C)C[C@H]2OCCCC[C@H](C)Oc3ccc(NS(=O)(=O)c4ccc(F)cc4)cc3C(=O)N([C@H](C)CO)C[C@@H]2C)cc1`: “inactive”; `Cc1noc(C)c1NC(=O)N[C@@H]1C=C[C@@H](CC(=O)N2CCN(C)CC2)O[C@@H]1CO`: “inactive”; `C[C@H](CO)N1C[C@H](C)[C@H](CN(C)C(=O)Cc2ccccn2)Oc2ncc(-c3cccc(C(=O)N(C)C)c3)cc2C1=O`: “inactive”.
In the case of `OC[C@H]1O[C@H](n2cnc3cncnc32)[C@@H](O)[C@@H]1O`, the cytotoxicity call was “active”.
For the compound `C[C@@H]1CCCCO[C@@H](CN(C)Cc2ccc(Cl)c(Cl)c2)[C@H](C)CN([C@@H](C)CO)C(=O)c2cc(NS(=O)(=O)c3ccc(F)cc3)ccc2O1`, the cytotoxicity call is “active”.
As to `COc1ccc(NC(=O)Nc2ccc3c(c2)C(=O)N([C@H](C)CO)C[C@@H](C)[C@@H](CN(C)S(=O)(=O)c2ccc(F)cc2)OCCCC[C@H](C)O3)cc1`, the cytotoxicity call was “inactive”.
For the compound `C[C@@H]1CN([C@@H](C)CO)C(=O)c2cccc(NC(=O)NC3CCCCC3)c2O[C@@H]1CN(C)Cc1ccc(Oc2ccccc2)cc1`, the cytotoxicity call is “inactive”.
To `COc1ccc2c3c([nH]c2c1)[C@H](CO)N(Cc1ccc(cc1)Cl)C[C@]13CCN(CCc2ccccc2)CC1` belongs “active”; to `COCC(=O)Nc1ccc2c(c1)C(=O)N(C)C[C@H](OC)[C@@H](C)CN(C(=O)c1ccccc1F)[C@H](C)CO2`, “inactive”.
As for `Cc1noc(C)c1S(=O)(=O)Nc1cccc2c1O[C@@H](CN(C)Cc1ccccc1)[C@@H](C)CN([C@H](C)CO)C2=O`, the cytotoxicity call was “inactive”.
On to `C[C@@H]1CCCCO[C@H](CN(C)C(=O)NC2CCCCC2)[C@H](C)CN([C@H](C)CO)C(=O)c2cc(NC(=O)NC3CCCCC3)ccc2O1`, for which the cytotoxicity call was “active”.
With `COCC(=O)N1CC[C@]2(CC1)CN([C@H](CO)c1[nH]c3cc(ccc3c12)OC)C(=O)Nc1ccccc1F`, the cytotoxicity call was “inactive”.
For `COCC(=O)N1CC[C@]2(CC1)CN([C@H](CO)c1c2c2ccc(cc2n1C)OC)C(=O)Cc1ccccc1`, the cytotoxicity call was “active”.
Regarding `COc1ccc(S(=O)(=O)N(C)C[C@@H]2Oc3ccc(NC(=O)Nc4cccc5ccccc45)cc3C(=O)N([C@@H](C)CO)C[C@H]2C)cc1`, the cytotoxicity call is “inactive”.
Take `COc1c2occc2cc2ccc(=O)oc12`: the cytotoxicity call is “active”.
`COc1ccc(COCC23Oc4ccccc4[C@H]([C@H]2CO)n2c(c4ccccc4c(-c4ccccc4)c2=O)N3C)cc1`: the cytotoxicity call was “active”.
`Fc1ccc(C2=NNC3=NCCN3C2)cc1F`: the cytotoxicity call was “inactive”.
As for `C#CC1(O)CCC2C3CCC4=CCCCC4C3CCC21C` (stereo not drawn), the cytotoxicity call was “active”.
`CNC[C@@H]1OCCCC[C@@H](C)Oc2ccc(NC(=O)Nc3ccc(C(F)(F)F)cc3)cc2C(=O)N([C@H](C)CO)C[C@@H]1C`: the cytotoxicity call was “inactive”.
With `CC(C)(C)NC(=O)[C@@H]1CN(Cc2cccnc2)CCN1C[C@@H](O)C[C@@H](Cc1ccccc1)C(=O)N[C@H]1c2ccccc2C[C@H]1O`, the cytotoxicity call is “inactive”.
With `CC(C)(C)C(=O)Nc1c[nH]c(=O)[nH]c1=O`, the cytotoxicity call was “inactive”.
On to `O=C(C[C@@H]1CC[C@@H]2[C@H](COC[C@@H](O)CN2C(=O)C2CC2)O1)NCc1ccncc1`, for which the cytotoxicity call was “inactive”.
Turning to `C[C@H](CO)N1C[C@H](C)[C@H](CN(C)C(=O)Nc2ccc(C(F)(F)F)cc2)OCCCC[C@H](C)Oc2ccc(NS(=O)(=O)c3ccc(Cl)cc3)cc2C1=O`, the cytotoxicity call is “active”.
Consider `COc1ccc(NC(=O)N(C)C[C@@H]2Oc3ncc(C#CC(C)C)cc3C(=O)N([C@@H](C)CO)C[C@H]2C)cc1`, for which the cytotoxicity call was “inactive”.
Next, `C[C@@H]1CN([C@@H](C)CO)C(=O)Cc2cc(NC(=O)Cc3ccccc3)ccc2O[C@H]1CN(C)Cc1ccc(Oc2ccccc2)cc1`: “inactive”.
Regarding `CNC[C@@H]1Oc2cc(C#CC(C)(C)O)ccc2S(=O)(=O)N([C@@H](C)CO)C[C@@H]1C`, the cytotoxicity call is “inactive”.
Regarding `O=C(/C=C/c1ccc(O)c(O)c1)O[C@@H]1C[C@](O)(C(=O)O)C[C@@H](OC(=O)/C=C/c2ccc(O)c(O)c2)[C@H]1OC(=O)/C=C/c1ccc(O)c(O)c1`, the cytotoxicity call was “inactive”.
Take `Cc1noc(C)c1NC(=O)N(C)C[C@H]1Oc2c(NS(=O)(=O)c3cn(C)cn3)cccc2C(=O)N([C@H](C)CO)C[C@@H]1C`: the cytotoxicity call is “inactive”.
Consider `C[C@H](CO)N1C[C@H](C)[C@@H](CN(C)S(=O)(=O)c2ccc(Cl)cc2)Oc2c(NC(=O)Nc3cccc4ccccc34)cccc2C1=O`, for which the cytotoxicity call was “active”.
To `C[C@@H]1CCCCO[C@@H](CN(C)C(=O)Nc2ccc(F)cc2)[C@@H](C)CN([C@H](C)CO)C(=O)c2cc(NC(=O)NC3CCCCC3)ccc2O1` belongs “inactive”; to `C[C@H]1CCCCO[C@@H](CN(C)CC2CCCCC2)[C@@H](C)CN([C@@H](C)CO)C(=O)c2cc(NC(=O)CCCN(C)C)ccc2O1`, “active”; to `COc1ccc(S(=O)(=O)Nc2ccc3c(c2)C(=O)N([C@H](C)CO)C[C@H](C)[C@H](CN(C)S(=O)(=O)c2ccc(C)cc2)O3)cc1`, “inactive”.
For `Cc1ccc(S(=O)(=O)N(C)C[C@H]2Oc3ccc(NS(C)(=O)=O)cc3CC(=O)N([C@@H](C)CO)C[C@H]2C)cc1`, the cytotoxicity call was “inactive”.
On to `C[C@H](CO)N1C[C@H](C)[C@@H](CN(C)Cc2ccc(C(F)(F)F)cc2)OCCCC[C@H](C)Oc2ccc(NC(=O)Cc3ccccc3)cc2C1=O`, for which the cytotoxicity call is “active”.
Turning to `Cc1ccc(S(=O)(=O)N(C)C[C@@H]2OCCCC[C@@H](C)Oc3ccc(NC(=O)Cc4ccccc4)cc3C(=O)N([C@@H](C)CO)C[C@@H]2C)cc1`, the cytotoxicity call is “inactive”.
For `C[C@H](CO)N1C[C@H](C)[C@@H](CN(C)S(=O)(=O)c2ccc(F)cc2)OCCCC[C@H](C)Oc2ccc(NC(=O)C3CCCCC3)cc2C1=O`, the cytotoxicity call is “inactive”.
To `NCc1ccc(-c2nc3ccccc3o2)cc1` belongs “inactive”; to `C[C@@H]1CCCCO[C@@H](CN(C)C(=O)Nc2ccc(F)cc2)[C@H](C)CN([C@H](C)CO)C(=O)c2cc(NC(=O)NC3CCCCC3)ccc2O1`, “inactive”; to `C[C@@H]1CCCCO[C@H](CN(C)C(=O)NC2CCCCC2)[C@@H](C)CN([C@H](C)CO)C(=O)c2cc(NC(=O)Cc3ccccc3)ccc2O1`, “inactive”.
Turning to `Cc1ccc(S[C@]2(C(=O)NCCCN(C)C)CC(=O)N(Cc3ccccc3C(F)(F)F)[C@@H]2c2ccc(CO)cc2)cc1`, the cytotoxicity call is “inactive”.
Turning to `C[C@@H](O)CN1CCN(S(=O)(=O)C2CC2)CC1`, the cytotoxicity call was “inactive”.
Next, `COc1ccc(NC(=O)N(C)C[C@H]2Oc3c(NC(=O)C4CCOCC4)cccc3C(=O)N([C@@H](C)CO)C[C@H]2C)cc1`: “inactive”; `NNc1ccc2nncn2n1`: “inactive”; `COc1ccc(S(=O)(=O)Nc2ccc3c(c2)CC(=O)N([C@H](C)CO)C[C@H](C)[C@H](CN(C)S(=O)(=O)c2ccc(OC)cc2)O3)cc1`: “inactive”.
Regarding `C[C@@H]1CN([C@H](C)CO)S(=O)(=O)c2ccc(C#Cc3cccnc3)cc2O[C@@H]1CN(C)C(=O)CN(C)C`, the cytotoxicity call is “inactive”.
Consider `CCc1cccc(C)c1NC(C)=O`, for which the cytotoxicity call is “inactive”.
On to `COC(=O)[C@@H](N)c1cccc(Cl)c1`, for which the cytotoxicity call was “inactive”.
For the compound `C[C@H](CO)N1C[C@H](C)[C@@H](CN(C)Cc2ccccc2)Oc2ccc(NC(=O)Cn3cnnn3)cc2C1=O`, the cytotoxicity call is “inactive”.
To `C[C@H]1CN([C@@H](C)CO)C(=O)Cc2cc(NC(=O)Nc3cccc4ccccc34)ccc2O[C@@H]1CN(C)Cc1ccncc1` belongs “inactive”; to `CC(C)NC(=O)N(C)C[C@@H]1Oc2c(NC(=O)C3CCCCC3)cccc2C(=O)N([C@H](C)CO)C[C@@H]1C`, “inactive”; to `COc1ccc([C@H]([C@H](Cc2ccccc2)OC(C)=O)N(C/C=C\[C@@H](O)c2ccccc2)[C@@H](Cc2ccccc2)C(OC)OC)cc1`, “inactive”.
To `COCC(=O)N1CC[C@]2(CC(C(=O)NCc3cnc(C)cn3)=NO2)C1` belongs “inactive”.
To `COc1ccc(CN(C)C[C@H]2Oc3c(NC(=O)c4ccc(-c5nccs5)cc4)cccc3C(=O)N([C@@H](C)CO)C[C@@H]2C)cc1` belongs “inactive”.
With `COc1ccc(S(=O)(=O)Nc2ccc3c(c2)C(=O)N([C@H](C)CO)C[C@H](C)[C@@H](CN(C)Cc2ccc(C(F)(F)F)cc2)OCCCC[C@@H](C)O3)cc1`, the cytotoxicity call was “inactive”.
`O=C(OC[C@H]1O[C@@H](OC(=O)c2cc(O)c(O)c(O)c2)[C@H](OC(=O)c2cc(O)c(O)c(O)c2)[C@@H](OC(=O)c2cc(O)c(O)c(O)c2)[C@@H]1OC(=O)c1cc(O)c(O)c(O)c1)c1cc(O)c(O)c(O)c1`: the cytotoxicity call was “active”.
For `C[C@H]1CN([C@@H](C)CO)C(=O)Cc2cc(NC(=O)C3CCCCC3)ccc2O[C@H]1CN(C)Cc1ccc(Oc2ccccc2)cc1`, the cytotoxicity call is “active”.
Consider `COCC(=O)N1C[C@H](C)[C@H](OC)CN(C)C(=O)c2ccc(NC(=O)Nc3ccccc3)cc2OC[C@@H]1C`, for which the cytotoxicity call was “inactive”.
To `C[C@@H]1CN([C@H](C)CO)C(=O)c2cc(NC(=O)Nc3ccc(C(F)(F)F)cc3)ccc2O[C@@H](C)CCCCO[C@H]1CN(C)C(=O)C1CCCCC1` belongs “inactive”.
As to `CCc1nn(CCCN2CCN(c3cccc(Cl)c3)CC2)c(=O)n1CCOc1ccccc1`, the cytotoxicity call was “active”.
Consider `COc1ccccc1C#Cc1cnc2c(c1)C(=O)N([C@@H](C)CO)C[C@@H](C)[C@H](CN(C)S(=O)(=O)c1cn(C)cn1)O2`, for which the cytotoxicity call is “active”.
